# Source: the supplement of paper PMC7724964
# T1: PLEK 120-231 DEP (domain begin residue: 120, domain end residue: 231), P08567
# T1 chain: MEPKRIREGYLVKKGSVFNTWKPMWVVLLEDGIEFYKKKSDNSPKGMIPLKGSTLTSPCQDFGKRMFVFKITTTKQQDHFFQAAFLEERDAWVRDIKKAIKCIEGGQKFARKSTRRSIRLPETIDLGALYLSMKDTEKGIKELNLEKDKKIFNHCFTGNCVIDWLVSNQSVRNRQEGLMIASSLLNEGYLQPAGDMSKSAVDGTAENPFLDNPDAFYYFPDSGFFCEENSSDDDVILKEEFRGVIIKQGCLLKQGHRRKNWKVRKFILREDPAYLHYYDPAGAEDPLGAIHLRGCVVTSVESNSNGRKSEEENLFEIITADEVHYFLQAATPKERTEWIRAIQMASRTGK
# T2: PPARG 233-505 Hormone_recep (domain begin residue: 233, domain end residue: 505), P37231
# T2 chain: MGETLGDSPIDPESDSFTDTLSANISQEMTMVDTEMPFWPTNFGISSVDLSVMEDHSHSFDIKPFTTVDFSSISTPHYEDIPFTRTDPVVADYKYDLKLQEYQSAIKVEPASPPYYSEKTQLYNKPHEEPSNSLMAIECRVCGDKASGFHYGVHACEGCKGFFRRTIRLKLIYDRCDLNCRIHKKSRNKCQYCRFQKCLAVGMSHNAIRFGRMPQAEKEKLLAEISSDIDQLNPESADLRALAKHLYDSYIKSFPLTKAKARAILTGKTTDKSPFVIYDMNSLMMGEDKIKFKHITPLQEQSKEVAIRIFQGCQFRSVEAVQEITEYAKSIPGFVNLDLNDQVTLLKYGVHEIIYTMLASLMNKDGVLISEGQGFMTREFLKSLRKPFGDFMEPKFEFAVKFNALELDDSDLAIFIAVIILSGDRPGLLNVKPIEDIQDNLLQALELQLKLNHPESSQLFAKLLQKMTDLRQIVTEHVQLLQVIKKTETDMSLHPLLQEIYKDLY
# T3: PDCD6IP 3-392 BRO1 (domain begin residue: 3, domain end residue: 392), Q8WUM4
# T3 chain: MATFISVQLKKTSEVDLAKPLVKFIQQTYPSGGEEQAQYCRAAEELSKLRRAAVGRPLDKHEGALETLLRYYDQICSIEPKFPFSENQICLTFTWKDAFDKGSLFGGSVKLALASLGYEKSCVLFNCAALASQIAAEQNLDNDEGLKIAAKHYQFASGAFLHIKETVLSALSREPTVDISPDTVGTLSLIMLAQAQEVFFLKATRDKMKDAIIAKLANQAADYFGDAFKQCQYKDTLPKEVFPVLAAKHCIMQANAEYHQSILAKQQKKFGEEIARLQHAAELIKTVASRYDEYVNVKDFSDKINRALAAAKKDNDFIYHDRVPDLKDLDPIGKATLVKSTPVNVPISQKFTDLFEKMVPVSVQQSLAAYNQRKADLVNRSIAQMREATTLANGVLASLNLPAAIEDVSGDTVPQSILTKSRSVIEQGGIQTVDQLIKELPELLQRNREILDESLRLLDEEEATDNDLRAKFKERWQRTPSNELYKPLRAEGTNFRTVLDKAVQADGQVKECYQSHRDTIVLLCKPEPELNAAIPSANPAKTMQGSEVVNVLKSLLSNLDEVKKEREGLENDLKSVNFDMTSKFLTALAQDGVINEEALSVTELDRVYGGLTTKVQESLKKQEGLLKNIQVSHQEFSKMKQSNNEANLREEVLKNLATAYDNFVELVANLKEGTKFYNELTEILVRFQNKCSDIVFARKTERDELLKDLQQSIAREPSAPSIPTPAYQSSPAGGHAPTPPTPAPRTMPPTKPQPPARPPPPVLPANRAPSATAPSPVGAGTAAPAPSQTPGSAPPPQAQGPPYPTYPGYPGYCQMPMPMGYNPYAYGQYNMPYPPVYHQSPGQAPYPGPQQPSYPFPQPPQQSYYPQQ
# Tests used:
# Assay in all cases: phage ELISA signal ratio (GST-PRM binding over GST background); higher = stronger binding of peptide-phage to the PRM
# [1] = target: T1, PLEK 120-231 DEP (domain begin residue: …
# Method in brief: (§1)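 Five rounds of selection were carried out against human peptide recognition domains fused to the C-terminus of glutathione S-transferase (GST) and expressed in 96-well plates. The M13 phage library presented randomized hexadecapeptides, cysteine-free and glycine-flanked, on the gene-8 major coat protein. For each value, the phage ELISA signal on the GST-domain fusion was divided by the signal on GST alone.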
# [2] = target: PDCD6 23-191 EF-hand_5+EF-hand_7 (domain begin residue: 23, domain end residue: 191), O75340
# Chain of PDCD6 23-191 EF-hand_5+EF-hand_7 (domain begin residue: 23, domain end residue: 191), O75340 (O75340 whole entry): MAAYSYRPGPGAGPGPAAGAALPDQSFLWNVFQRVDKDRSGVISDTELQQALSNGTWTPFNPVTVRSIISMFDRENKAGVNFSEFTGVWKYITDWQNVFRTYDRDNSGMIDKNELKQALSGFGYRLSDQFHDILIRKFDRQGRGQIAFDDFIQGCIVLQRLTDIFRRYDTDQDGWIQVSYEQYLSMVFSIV
# Method in brief: as §1
# [3] = target: PLEK2 238-353 PH (domain begin residue: 238, domain end residue: 353)
# Method in brief: as §1
# [4] = target: T2, PPARG 233-505 Hormone_recep (domain …
# Method in brief: as §1
# [5] = target: PLEK2 123-229 DEP (domain begin residue: 123, domain end residue: 229)
# Method in brief: as §1
# [6] = target: T3, PDCD6IP 3-392 BRO1 (domain begin …
# Method in brief: as §1
# [7] = target: PIKFYVE 347-450 DEP (domain begin residue: 347, domain end residue: 450), Q9Y2I7
# Chain of PIKFYVE 347-450 DEP (domain begin residue: 347, domain end residue: 450), Q9Y2I7 (Q9Y2I7 whole entry): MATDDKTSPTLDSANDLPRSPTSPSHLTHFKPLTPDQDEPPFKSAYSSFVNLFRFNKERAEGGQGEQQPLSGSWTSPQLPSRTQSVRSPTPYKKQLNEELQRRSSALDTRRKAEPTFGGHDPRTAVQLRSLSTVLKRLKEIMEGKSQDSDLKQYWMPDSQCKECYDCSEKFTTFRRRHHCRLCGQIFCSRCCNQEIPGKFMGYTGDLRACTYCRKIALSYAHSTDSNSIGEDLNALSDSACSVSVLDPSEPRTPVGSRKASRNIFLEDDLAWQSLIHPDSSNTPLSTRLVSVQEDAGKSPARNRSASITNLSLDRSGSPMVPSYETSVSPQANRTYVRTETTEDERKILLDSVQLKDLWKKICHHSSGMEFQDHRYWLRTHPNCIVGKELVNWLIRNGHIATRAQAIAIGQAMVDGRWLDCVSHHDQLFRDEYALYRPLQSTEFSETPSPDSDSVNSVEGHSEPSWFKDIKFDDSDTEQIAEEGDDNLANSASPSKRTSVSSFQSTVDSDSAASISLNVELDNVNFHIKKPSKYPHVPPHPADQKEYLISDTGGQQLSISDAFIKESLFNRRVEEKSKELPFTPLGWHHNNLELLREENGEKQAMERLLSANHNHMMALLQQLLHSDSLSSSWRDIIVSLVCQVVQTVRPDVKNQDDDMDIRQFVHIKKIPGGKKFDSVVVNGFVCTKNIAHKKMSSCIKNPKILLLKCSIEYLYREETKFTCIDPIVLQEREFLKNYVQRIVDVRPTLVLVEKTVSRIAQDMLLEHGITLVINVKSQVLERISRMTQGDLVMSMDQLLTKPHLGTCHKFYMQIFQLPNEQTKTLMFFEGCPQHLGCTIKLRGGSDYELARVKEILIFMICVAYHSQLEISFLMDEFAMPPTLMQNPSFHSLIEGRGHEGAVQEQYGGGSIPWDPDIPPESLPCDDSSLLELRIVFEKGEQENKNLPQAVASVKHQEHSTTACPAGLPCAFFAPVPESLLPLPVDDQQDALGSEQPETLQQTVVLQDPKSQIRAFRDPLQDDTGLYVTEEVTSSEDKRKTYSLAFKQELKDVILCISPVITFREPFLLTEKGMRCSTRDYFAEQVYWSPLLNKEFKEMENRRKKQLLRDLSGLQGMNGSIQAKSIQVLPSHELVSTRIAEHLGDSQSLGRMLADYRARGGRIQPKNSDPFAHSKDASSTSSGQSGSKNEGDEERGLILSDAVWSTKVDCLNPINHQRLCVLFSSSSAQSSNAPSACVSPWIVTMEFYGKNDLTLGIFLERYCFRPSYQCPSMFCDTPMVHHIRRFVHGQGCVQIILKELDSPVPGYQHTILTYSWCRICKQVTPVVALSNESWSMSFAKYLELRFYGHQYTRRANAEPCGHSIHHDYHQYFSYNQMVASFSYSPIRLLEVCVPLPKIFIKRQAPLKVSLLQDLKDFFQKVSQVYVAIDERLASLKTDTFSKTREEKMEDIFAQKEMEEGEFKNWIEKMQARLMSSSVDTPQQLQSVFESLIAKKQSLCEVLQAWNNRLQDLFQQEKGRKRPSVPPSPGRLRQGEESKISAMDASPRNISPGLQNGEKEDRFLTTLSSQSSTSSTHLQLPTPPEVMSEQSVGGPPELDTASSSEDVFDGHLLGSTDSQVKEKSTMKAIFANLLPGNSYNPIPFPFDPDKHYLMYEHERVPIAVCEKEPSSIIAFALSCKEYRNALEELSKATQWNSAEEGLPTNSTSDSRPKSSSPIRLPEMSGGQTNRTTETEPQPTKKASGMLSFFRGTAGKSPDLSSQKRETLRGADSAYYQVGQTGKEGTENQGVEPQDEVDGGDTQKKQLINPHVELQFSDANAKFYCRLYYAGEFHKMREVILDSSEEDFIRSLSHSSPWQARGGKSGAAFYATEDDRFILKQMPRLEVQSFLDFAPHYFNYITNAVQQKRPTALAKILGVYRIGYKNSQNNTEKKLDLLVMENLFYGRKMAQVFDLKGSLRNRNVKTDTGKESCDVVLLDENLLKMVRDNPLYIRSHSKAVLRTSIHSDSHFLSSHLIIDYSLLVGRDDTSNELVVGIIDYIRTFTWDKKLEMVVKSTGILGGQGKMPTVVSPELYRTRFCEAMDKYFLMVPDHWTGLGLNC
# Method in brief: as §1
# [8] = target: PHF19 190-255 PHD (domain begin residue: 190, domain end residue: 255), Q5T6S3
# Method in brief: as §1
binder,measurement,setting,value
WFDEGMWEVINQYNSL,phage ELISA signal ratio,[1],21.9
EPLNYGWEGWLLDGWS,phage ELISA signal ratio,[2],28.8
FQEVTMYGWRPEYLSD,phage ELISA signal ratio,[2],27.7
MHSELNWWEAMQWDSW,phage ELISA signal ratio,[3],4.7
RPDIMERLQQLMVWHG,phage ELISA signal ratio,[1],4.13
MNEHWTEWYWQSQNFV,phage ELISA signal ratio,[3],20.4
VSYGWAHWTMEQGEDA,phage ELISA signal ratio,[2],28.1
YGWDPFLENISWSWQA,phage ELISA signal ratio,[2],33.4
QTDYAYGFYPFIEQHF,phage ELISA signal ratio,[2],32.3
DHWDAFYTWQKQNYLD,phage ELISA signal ratio,[3],36.8
MNHAQIQSPLLWSLLW,phage ELISA signal ratio,[4],11.6
EEMQQLGPFYGWQDWV,phage ELISA signal ratio,[2],30.5
QNGTPMPGWAPWVLEV,phage ELISA signal ratio,[2],34.1
VEQFPYGWADWVHEIV,phage ELISA signal ratio,[2],31.3
DGKHWADFYSAFPMLA,phage ELISA signal ratio,[3],31.8
GPEMWNLHWQDWYNEV,phage ELISA signal ratio,[3],28.3
EIEPWWWDPHHENWAM,phage ELISA signal ratio,[5],7.12
WEDWTYWNDHLHLSPE,phage ELISA signal ratio,[3],8.15
YGWDWEFLEGLQYGKV,phage ELISA signal ratio,[2],32.4
TLTATDWWEEWNWGEN,phage ELISA signal ratio,[3],20.9
QNDGMDKAWVFWHEPT,phage ELISA signal ratio,[3],20.8
YLTWWYDPDHPDWATV,phage ELISA signal ratio,[5],6.35
DQVLKWNEHWHEWLQA,phage ELISA signal ratio,[3],26.3
YPYGWQQWVWESEQVQ,phage ELISA signal ratio,[2],27.1
DSHYGWAEWVLQGPVA,phage ELISA signal ratio,[2],35.1
LQTYDWWADVMDHVLN,phage ELISA signal ratio,[1],4.42
EDVELLNKHWYDWAQV,phage ELISA signal ratio,[3],25
DIPPESYGWAPWVWQV,phage ELISA signal ratio,[2],35.3
DINVTSDMNQHWMQWS,phage ELISA signal ratio,[3],33.1
ASGEHAVGWQDWVWIS,phage ELISA signal ratio,[2],31.1
WEEDFWTGLHFLNNAE,phage ELISA signal ratio,[6],25.5
WADWVFQENEKWDLFV,phage ELISA signal ratio,[2],29.1
PDFWWQQQMADIMQWR,phage ELISA signal ratio,[5],21.4
PSEDVSWWWQQHLMDI,phage ELISA signal ratio,[4],17.6
WNWENVWGLDQTHPLW,phage ELISA signal ratio,[5],3.15
ADYPFEVWQAWVFEEV,phage ELISA signal ratio,[2],36.3
YALPYEWMWMTDLIQE,phage ELISA signal ratio,[7],3.03
DVAWHVPWEQYFEQET,phage ELISA signal ratio,[6],16.8
FDQLMHEAYTQWQSQQ,phage ELISA signal ratio,[1],31.5
WDYMSEEESIRYLIEW,phage ELISA signal ratio,[6],27.3
AEEHSMSLMSLLLAPS,phage ELISA signal ratio,[4],5.77
LQVEYGWAEWTWIGAD,phage ELISA signal ratio,[2],27.2
VPVYGWDPGLWDGHAL,phage ELISA signal ratio,[2],35.1
FDAYWQDLYMMDLDSF,phage ELISA signal ratio,[6],19.8
LNDHWVAWHLMKNEIQ,phage ELISA signal ratio,[3],14.3
WNWENVWWLDQTHPLW,phage ELISA signal ratio,[5],10.1
TPGDLIDFSTLTFYYV,phage ELISA signal ratio,[8],7.11
MSGITDWWENPAYWSW,phage ELISA signal ratio,[3],3.86
KLEMYQGTIPYGNYWP,phage ELISA signal ratio,[8],6.64
MEAPHWVWPPDGYALR,phage ELISA signal ratio,[8],6.23
EFEMDFWEMWNAWLSQ,phage ELISA signal ratio,[5],14.9
SIKHWEQFYASQPPQI,phage ELISA signal ratio,[3],16.2
YPEFAHYGFADWIYAS,phage ELISA signal ratio,[2],30.4
IVALESPYGWQDWVTT,phage ELISA signal ratio,[2],28.1
AAQYGWQDWVMVPESM,phage ELISA signal ratio,[2],32.8
QDLESWWWSEHLSNIM,phage ELISA signal ratio,[4],14.3
DFNAHWLEWHAQHVAL,phage ELISA signal ratio,[3],28.5
